Results on one sequence are retold here after paper PMC7862700, “An all-to-all approach to the identification of sequence-specific readers for epigenetic DNA modifications on cytosine”.

What all share (assay): DAPPL (digital affinity profiling via proximity ligation, sequencing); 10 mM Tris-HCl pH 7.5, 50 mM NaCl, 1 mM DTT, 4% glycerol, room temperature, 30 min; GST-TFs on glutathione beads, 16-mer random dsDNA library, 0.1% formaldehyde crosslink after washing; high values mean tight binding
Details in all cases: protein: recombinant; tags: N-terminal GST; dsDNA, one strand shown

One experiment has as its target T1, ERG (Homo sapiens, UniProt P11308 1-479).
T1 sequence: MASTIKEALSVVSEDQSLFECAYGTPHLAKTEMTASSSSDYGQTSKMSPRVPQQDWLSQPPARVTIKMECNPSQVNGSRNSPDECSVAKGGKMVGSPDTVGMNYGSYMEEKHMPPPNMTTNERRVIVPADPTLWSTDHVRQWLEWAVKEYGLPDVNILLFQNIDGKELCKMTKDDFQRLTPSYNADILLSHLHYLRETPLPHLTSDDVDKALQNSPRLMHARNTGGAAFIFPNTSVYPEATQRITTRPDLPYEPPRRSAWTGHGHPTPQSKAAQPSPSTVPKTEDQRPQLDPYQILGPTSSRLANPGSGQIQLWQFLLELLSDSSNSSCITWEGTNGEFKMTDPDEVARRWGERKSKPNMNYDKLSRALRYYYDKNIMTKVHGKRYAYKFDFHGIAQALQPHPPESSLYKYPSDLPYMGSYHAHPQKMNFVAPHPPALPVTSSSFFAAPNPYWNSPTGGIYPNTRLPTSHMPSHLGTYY
The procedure, abridged: (§1)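 Sequencing on an Illumina NextSeq500 followed washing, crosslinking with 0.1% formaldehyde, proximity ligation (BsaI/T4 ligase, 1 h, 37 °C) and PCR amplification of pools that had been incubated for 30 min at room temperature with 200 nmole of a random double-stranded 16-mer DNA library in Tris/NaCl/DTT/glycerol buffer. Each pool held DNA-barcoded human transcription factors, expressed in yeast as GST fusions and captured on glutathione beads, plus a tag-only sample. Binding signal is a hexamer's read frequency for a factor divided by its frequency in the tag-only sample.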

The next experiment has as its target SPIB (Homo sapiens, UniProt Q01892 1-262). The procedure, abridged: as §1
The next experiment has as its target T2, ELK3 (Homo sapiens, UniProt P41970 1-407).
T2 sequence: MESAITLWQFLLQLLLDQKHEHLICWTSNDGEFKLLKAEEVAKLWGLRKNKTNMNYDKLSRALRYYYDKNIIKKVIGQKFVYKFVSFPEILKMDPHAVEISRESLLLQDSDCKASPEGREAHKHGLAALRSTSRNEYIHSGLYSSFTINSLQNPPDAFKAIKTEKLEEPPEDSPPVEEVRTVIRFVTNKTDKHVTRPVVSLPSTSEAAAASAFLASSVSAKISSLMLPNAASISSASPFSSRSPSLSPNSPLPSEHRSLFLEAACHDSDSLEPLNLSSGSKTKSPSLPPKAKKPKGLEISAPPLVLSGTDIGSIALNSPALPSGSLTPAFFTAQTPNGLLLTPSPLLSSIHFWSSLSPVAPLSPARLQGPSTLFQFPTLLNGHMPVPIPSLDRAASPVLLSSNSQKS
In outline:
as §1

For a further experiment, the target named is T3, SPIC (Homo sapiens, UniProt Q8N5J4 1-248).
T3 sequence: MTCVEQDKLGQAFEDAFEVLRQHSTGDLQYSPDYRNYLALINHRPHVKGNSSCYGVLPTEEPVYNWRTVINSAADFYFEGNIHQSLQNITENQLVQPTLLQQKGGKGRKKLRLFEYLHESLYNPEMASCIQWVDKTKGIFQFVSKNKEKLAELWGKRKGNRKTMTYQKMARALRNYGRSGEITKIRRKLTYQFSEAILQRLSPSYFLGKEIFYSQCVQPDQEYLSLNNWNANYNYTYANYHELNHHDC
The procedure, abridged: as §1

The target of a further experiment is ELF4 (Homo sapiens, UniProt Q99607 1-663). In outline: as §1
The target in the next experiment is T4, ELK4 (Homo sapiens, UniProt P28324-2 1-405).
T4 sequence: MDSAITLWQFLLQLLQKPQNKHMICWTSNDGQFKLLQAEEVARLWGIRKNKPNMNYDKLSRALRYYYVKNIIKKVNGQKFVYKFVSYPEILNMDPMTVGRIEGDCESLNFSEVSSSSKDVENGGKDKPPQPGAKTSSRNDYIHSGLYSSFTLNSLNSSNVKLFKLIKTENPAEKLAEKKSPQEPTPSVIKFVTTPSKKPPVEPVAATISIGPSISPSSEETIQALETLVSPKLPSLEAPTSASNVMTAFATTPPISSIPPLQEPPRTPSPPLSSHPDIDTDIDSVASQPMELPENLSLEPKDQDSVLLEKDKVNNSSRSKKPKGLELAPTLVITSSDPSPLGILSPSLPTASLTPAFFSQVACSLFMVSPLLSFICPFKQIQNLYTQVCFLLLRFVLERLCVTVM
The procedure, abridged: as §1

The target of the next experiment is T5, ELF3 (Homo sapiens, UniProt P78545 1-371).
T5 sequence: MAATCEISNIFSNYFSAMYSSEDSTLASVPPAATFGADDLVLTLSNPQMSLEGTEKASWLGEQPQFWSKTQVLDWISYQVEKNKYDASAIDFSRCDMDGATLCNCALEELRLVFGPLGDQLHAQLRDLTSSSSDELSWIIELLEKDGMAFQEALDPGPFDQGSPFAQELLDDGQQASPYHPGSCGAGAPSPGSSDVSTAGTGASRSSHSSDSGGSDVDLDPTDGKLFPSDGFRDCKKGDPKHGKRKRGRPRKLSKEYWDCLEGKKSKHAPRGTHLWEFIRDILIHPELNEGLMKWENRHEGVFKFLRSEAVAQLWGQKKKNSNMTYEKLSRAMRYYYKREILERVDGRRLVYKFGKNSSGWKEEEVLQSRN
In outline:
as §1

The next experiment deals with ETV1 (Homo sapiens, UniProt P50549 1-477). The procedure, abridged: as §1
Another experiment concerns the target T6, ERF (Homo sapiens, UniProt P50548 1-548).
T6 sequence: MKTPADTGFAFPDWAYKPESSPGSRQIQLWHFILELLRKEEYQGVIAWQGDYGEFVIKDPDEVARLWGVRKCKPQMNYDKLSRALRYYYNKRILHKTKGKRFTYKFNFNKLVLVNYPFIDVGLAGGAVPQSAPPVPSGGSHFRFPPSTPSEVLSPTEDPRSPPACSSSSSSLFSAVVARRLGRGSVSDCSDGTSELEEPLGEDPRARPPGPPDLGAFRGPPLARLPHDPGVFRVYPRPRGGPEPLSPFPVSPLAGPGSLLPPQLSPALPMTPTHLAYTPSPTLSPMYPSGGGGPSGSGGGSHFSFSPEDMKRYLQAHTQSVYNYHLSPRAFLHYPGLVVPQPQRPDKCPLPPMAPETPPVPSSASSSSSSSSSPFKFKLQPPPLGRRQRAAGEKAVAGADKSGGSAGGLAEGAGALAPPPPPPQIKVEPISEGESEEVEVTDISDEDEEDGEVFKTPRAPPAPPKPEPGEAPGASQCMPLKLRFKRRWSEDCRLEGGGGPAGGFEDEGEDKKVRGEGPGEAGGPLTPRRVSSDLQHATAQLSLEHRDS
The procedure, abridged: as §1

The target of a further experiment is T7, ETV3L (Homo sapiens, UniProt Q6ZN32 1-361).
T7 sequence: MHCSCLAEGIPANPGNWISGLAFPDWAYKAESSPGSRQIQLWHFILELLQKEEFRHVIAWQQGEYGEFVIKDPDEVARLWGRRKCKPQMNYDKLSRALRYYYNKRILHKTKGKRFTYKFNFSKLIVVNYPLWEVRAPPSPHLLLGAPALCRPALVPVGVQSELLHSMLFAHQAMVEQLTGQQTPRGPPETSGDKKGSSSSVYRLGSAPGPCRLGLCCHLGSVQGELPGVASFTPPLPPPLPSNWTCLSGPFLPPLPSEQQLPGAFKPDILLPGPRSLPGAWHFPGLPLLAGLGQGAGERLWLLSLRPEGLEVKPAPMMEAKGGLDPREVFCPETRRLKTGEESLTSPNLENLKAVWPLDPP
In outline:
as §1

The target in the next experiment is T8, SPDEF (Homo sapiens, UniProt O95238 1-335).
T8 sequence: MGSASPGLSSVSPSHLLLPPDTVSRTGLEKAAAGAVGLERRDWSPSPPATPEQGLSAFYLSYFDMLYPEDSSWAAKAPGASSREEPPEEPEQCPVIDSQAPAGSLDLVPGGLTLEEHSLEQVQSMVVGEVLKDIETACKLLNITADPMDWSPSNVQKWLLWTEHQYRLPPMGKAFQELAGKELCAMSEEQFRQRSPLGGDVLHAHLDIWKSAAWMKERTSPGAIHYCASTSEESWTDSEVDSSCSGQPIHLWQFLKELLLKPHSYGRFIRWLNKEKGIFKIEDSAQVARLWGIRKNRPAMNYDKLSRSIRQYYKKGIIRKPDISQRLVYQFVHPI
In outline:
as §1

The target in another experiment is T9, ETV7 (Homo sapiens, UniProt Q9Y603 1-341).
T9 sequence: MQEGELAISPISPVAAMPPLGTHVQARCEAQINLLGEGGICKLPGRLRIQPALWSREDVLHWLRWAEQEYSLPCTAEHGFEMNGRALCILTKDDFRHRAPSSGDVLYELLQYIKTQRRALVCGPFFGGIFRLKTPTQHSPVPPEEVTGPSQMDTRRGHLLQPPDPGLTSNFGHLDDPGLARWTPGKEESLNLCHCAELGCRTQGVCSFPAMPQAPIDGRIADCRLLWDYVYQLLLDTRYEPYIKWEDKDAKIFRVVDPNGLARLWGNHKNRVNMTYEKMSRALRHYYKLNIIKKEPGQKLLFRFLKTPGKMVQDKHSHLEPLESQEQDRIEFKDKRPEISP
In outline:
as §1

A further experiment addresses T10, ETV3 (Homo sapiens, UniProt P41162-2 1-143).
T10 sequence: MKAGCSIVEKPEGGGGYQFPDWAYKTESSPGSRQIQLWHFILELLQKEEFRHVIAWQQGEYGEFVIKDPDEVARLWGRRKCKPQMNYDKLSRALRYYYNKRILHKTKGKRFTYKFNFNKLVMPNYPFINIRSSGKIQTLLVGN
The procedure, abridged: as §1

In another experiment the target is ETV6 (Homo sapiens, UniProt P41212 1-452). The procedure, abridged:
as §1

Sequence of ETV1 (P50549 whole entry): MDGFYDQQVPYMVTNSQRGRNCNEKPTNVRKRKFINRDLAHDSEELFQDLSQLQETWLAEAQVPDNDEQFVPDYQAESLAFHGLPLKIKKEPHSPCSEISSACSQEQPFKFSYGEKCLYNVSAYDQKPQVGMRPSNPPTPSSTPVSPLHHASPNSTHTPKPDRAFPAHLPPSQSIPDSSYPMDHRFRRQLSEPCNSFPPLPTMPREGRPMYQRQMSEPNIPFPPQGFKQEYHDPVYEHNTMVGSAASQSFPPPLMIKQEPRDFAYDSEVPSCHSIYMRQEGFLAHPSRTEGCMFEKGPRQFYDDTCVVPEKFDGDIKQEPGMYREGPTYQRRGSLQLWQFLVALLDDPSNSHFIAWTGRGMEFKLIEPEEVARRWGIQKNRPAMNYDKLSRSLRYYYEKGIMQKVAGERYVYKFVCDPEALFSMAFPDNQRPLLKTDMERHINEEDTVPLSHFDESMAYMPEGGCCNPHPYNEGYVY
Sequence of SPIB (Q01892 whole entry): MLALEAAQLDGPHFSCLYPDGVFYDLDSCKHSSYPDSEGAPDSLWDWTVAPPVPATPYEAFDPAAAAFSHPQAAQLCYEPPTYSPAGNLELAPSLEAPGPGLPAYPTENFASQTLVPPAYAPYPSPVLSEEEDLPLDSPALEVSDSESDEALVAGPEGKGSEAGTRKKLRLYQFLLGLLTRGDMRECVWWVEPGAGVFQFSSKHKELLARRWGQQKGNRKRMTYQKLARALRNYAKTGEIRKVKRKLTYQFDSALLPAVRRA
Sequence of ETV6 (P41212 whole entry): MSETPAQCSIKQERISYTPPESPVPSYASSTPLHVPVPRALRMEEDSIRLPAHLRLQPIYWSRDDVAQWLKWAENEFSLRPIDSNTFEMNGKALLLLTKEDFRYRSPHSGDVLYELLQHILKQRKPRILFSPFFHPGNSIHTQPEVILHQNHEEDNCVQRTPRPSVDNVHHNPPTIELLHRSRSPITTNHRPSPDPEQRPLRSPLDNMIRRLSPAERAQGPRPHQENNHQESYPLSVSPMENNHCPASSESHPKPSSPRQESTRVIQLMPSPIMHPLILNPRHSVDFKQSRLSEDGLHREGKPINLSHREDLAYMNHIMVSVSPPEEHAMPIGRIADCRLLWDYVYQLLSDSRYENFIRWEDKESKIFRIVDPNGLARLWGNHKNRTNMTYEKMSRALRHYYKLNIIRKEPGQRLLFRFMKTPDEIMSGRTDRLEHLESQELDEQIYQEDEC
Sequence of ELF4 (Q99607 whole entry): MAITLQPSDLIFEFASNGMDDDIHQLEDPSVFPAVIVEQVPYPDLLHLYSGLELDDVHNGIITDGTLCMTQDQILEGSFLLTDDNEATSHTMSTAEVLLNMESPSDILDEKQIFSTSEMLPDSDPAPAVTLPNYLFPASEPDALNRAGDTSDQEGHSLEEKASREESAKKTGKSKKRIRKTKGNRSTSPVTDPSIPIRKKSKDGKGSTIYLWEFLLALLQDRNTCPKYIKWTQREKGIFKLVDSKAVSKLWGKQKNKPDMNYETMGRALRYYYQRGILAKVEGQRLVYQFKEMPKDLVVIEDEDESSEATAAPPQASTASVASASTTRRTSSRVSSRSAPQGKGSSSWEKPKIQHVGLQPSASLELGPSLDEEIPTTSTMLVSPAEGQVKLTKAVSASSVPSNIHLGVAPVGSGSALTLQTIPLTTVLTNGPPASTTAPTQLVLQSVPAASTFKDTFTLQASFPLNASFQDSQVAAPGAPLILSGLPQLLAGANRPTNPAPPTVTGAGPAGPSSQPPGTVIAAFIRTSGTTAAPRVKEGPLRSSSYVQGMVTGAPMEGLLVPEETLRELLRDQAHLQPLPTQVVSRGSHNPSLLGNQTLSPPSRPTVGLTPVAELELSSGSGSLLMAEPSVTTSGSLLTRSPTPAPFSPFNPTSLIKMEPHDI

Regarding TCGAGC, the binding signal was 1.03 fold enrichment (6-mer frequency, TF over GST control) with ERG; 1.1 fold enrichment (6-mer frequency, TF over GST control) in the experiment with SPIB; 1.01 fold enrichment (6-mer frequency, TF over GST control) with ELK3; 1.04 fold enrichment (6-mer frequency, TF over GST control) in the experiment with SPIC; 1.03 fold enrichment (6-mer frequency, TF over GST control) with ELF4; 1.11 fold enrichment (6-mer frequency, TF over GST control) with ELK4. Moreover, the binding signal with ELF3 is 1 fold enrichment (6-mer frequency, TF over GST control); in the experiment with ETV1 it was 1.08 fold enrichment (6-mer frequency, TF over GST control); with ERF it was 1.03 fold enrichment (6-mer frequency, TF over GST control); with ETV3L, 1.15 fold enrichment (6-mer frequency, TF over GST control); with SPDEF it was 1.08 fold enrichment (6-mer frequency, TF over GST control); in the experiment with ETV7, 1.09 fold enrichment (6-mer frequency, TF over GST control). The binding signal is 1.03 fold enrichment (6-mer frequency, TF over GST control) in the experiment with ETV3 and 1.02 fold enrichment (6-mer frequency, TF over GST control) with ETV6.
